From PubChem
DRD3 antagonist – D3 dopamine receptor (human) antagonism. D3R cells, DiscoveRx beta-arrestin luminescence, antagonist mode; active compounds read low. AID 652054. max response, negative = inhibition, %. P35462. 2.5% of 360,000 active; in the data active = max response below about -50%; inconclusive = no clear call, values can overlap the other calls; also: % is scaled to controls: 0 for no effect and ±100 for the full control effect
Target sequence (P35462 whole entry, looked up): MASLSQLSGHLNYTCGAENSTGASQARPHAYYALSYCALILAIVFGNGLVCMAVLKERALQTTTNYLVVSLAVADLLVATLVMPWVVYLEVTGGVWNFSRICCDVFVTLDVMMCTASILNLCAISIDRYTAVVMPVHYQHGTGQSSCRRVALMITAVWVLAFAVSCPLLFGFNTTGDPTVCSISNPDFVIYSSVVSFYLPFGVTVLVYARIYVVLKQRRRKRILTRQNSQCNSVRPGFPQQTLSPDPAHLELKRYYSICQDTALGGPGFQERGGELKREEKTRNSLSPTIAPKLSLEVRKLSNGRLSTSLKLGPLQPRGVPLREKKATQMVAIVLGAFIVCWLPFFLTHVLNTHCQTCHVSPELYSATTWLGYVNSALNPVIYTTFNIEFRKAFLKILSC
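Cells plated overnight at 1500 cells/well, then exposed to library compounds with dopamine controls for 90 minutes at 37 degrees C. DiscoveRx reagent added for 30–60 minutes at room temperature; luminescence read, quantitative HTS format.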
D3 ag – D3 dopamine receptor (human) agonism | D3R DiscoveRx beta-arrestin cells, luminescence, 90 min | max activation, % | 0.58% of 410,000 active | AID 652048; in the data active = max activation above about 30%; also: 0% is about no effect
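Cells at 1500/well, incubated overnight, then treated with pinned compounds (dopamine as control) for 90 min at 37 degrees C. DiscoveRx reagent added for 30 - 60 minutes at room temperature; luminescence read.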
Nrf2 ARE act – activators of Nrf2 (ARE) signaling; AREc32 ARE-luciferase reporter (MCF7-derived line), luminescence, 24 h; Potency, µM (series often up to 46.1 µM), without a hit: at the top dose activation, usual class: activators; 0.31% of 410,000 active; also: potency is read from the fitted curve at half-maximal effect; % of control where 0% means no effect; nearly all actives have a fitted effect of over 65% in size
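AREc32 cells carrying an ARE-driven firefly luciferase reporter were seeded at 1000 cells/well in OPTI-MEM with 5% FBS, then exposed to compound for 24 hr at 37 deg C. Luminescence was read with Steady-Glo after 30 min at RT.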
Glioma ERSR ind – inducers of ER stress response in human glioma cells | U87-MG GRP78 promoter luciferase reporter, 16 h | 0.02% of 420,000 active | AID 602332 | Potency, µM, inactives show at the highest dose activation, usual class: activators; also: potency is read from the fitted curve at half-maximal effect; series mostly up to about 76 µM; % of control where 0% means no effect; nearly all actives have a fitted effect of over 35% in size
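ERSR induction read as luciferase luminescence (Bright-Glo, 10 min at room temperature) in stably transfected human U87-MG glioma cells exposed to compounds for 16 h, using GRP78 as sensor.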
An asterisk follows results filed as active; [ ] = another dose, or the depositor's remark. Sampled rows, rich in hits. Any-hit rate of the full collection: about 3%. Unless noted, calls follow the shape of the dose curve; as a rule, active = well fitted curve in the direction sought with a large enough effect; inconclusive = small, poorly fitted or top-dose-only effect, or another doubt; inactive = no such curve, though single readings can be large; an effect the other way counts as inactive or inconclusive.

Screening CCNC(=O)C1CCCN(Cc2ccc(C(=O)OCC)cc2)CC1 (configuration not stated) returned DRD3 antagonist 0, D3 ag -8, Nrf2 ARE act -1%[9.22 µM] and Glioma ERSR ind -1%.
`Cc1cccc(NC(=S)N/N=C/c2ccc([N+](=O)[O-])s2)c1` gave DRD3 antagonist -97*, D3 ag -6, Nrf2 ARE act -1% and Glioma ERSR ind -7%.
Screening CC(O)(c1cccc(F)c1)c1nc(/C=C/c2ccccc2)cs1 (configuration not stated) returned DRD3 antagonist -88*, D3 ag -18, Nrf2 ARE act 0% and Glioma ERSR ind -4%.
For COc1ccc2[nH]c3c(c2c1)CCN1C(=O)C(CC(=O)NCC24CC5CC(CC(C5)C2)C4)C[C@H](C(=O)N(C(C)C)C(C)C)[C@@]31C (some centres not stated) the results were DRD3 antagonist -4, D3 ag 37*, Nrf2 ARE act -2% and Glioma ERSR ind 2%.
For COc1ccc(NC(=O)CN2CCN(CC(=O)Nc3ccccc3Cl)CC2)c(OC)c1 the results were DRD3 antagonist 27, D3 ag 30*, Nrf2 ARE act -1% and Glioma ERSR ind 2%.
C[C@]12c3[nH]c4ccc(Cl)cc4c3CCN1C(=O)[C@@H](CC(=O)NCC13CC4CC(CC(C4)C1)C3)C[C@@H]2C(=O)N1CCCCC1 was read as DRD3 antagonist 23, D3 ag 1, Nrf2 ARE act 0% and Glioma ERSR ind 0%.
`CCC[C@H](NC(C)=O)C(=O)N[C@H]1CC(=O)ONCCCC[C@@H](C(N)=O)NC(=O)[C@H](Cc2c[nH]c3ccccc23)NC(=O)[C@H](CCCN=C(N)N)NC(=O)[C@@H](Cc2ccc3ccccc3c2)NC(=O)[C@H](Cc2cnc[nH]2)NC1=O` gave Glioma ERSR ind -5%.
Screening CN(C(=O)COc1ccccc1C(=O)NCCOc1ccccc1)c1ccccc1 returned DRD3 antagonist 12, D3 ag 30*, Nrf2 ARE act -3% and Glioma ERSR ind -9%.
CC1CC(C)CN(C(=O)COC(=O)/C=C/c2ccco2)C1 (configuration not stated) was read as DRD3 antagonist -28, D3 ag -10, Nrf2 ARE act 14µM* and Glioma ERSR ind 2%.
COc1ccccc1-n1c(SCC(=O)NCC2CCCO2)nc2c([nH]c3ccccc32)c1=O (configuration not stated) was read as DRD3 antagonist -57*, D3 ag -19, Nrf2 ARE act 3% and Glioma ERSR ind 8%.
Screening COc1cc(NC(=O)Cn2c(SCc3ccc(F)cc3)nc3cccnc32)cc(OC)c1 returned D3 ag -3, Nrf2 ARE act 5% and Glioma ERSR ind -1%.
For O=C(Nc1ccccc1Oc1cccnc1)C1CCCN(C/C=C/c2ccccc2)C1 (configuration not stated) the results were DRD3 antagonist -60*, D3 ag -41, Nrf2 ARE act 3% and Glioma ERSR ind -3%.
Clc1ccc(Cl)c(OCCCCN2CCCCC2)c1 was read as DRD3 antagonist -106*, D3 ag -18, Nrf2 ARE act 0% and Glioma ERSR ind -4%.
`O=C(NCCc1ccccc1)C1CCN(S(=O)(=O)N2CCCCC2)CC1` gave DRD3 antagonist -15, D3 ag -1, Nrf2 ARE act 0% and Glioma ERSR ind 2%.
For O=C(NCc1ccc2c(c1)OCO2)c1ccc(N2CCCCCC2)c([N+](=O)[O-])c1 the results were DRD3 antagonist -60*, D3 ag -11, Nrf2 ARE act 0%[9.22 µM] and Glioma ERSR ind 6%.
For COc1ccc([C@H]2CC(=O)C=C(c3cc(C)ccc3OC)C2)cc1 the results were DRD3 antagonist -58*, D3 ag -9, Nrf2 ARE act -1% and Glioma ERSR ind -3%.
For COCCCNC(=O)c1cnn(-c2ncc3c(n2)-c2ccccc2CCC3)c1C the results were Glioma ERSR ind 2%.
Screening Cc1ccccc1Nc1c(-c2ccc(O)cc2)nc2c(C)cccn12 returned D3 ag -4, Nrf2 ARE act 5% and Glioma ERSR ind -2%.
For CCN(C)c1ccc(/C=C/c2ccnc3ccccc23)cc1 the results were Glioma ERSR ind -2%.
S=C1NC2=C(CCCC2=C2SCCS2)C(c2ccccc2)N1 (configuration not stated) was read as DRD3 antagonist 6, D3 ag 4, Nrf2 ARE act 22µM* and Glioma ERSR ind 7%.
For Cc1c(CN2CCOc3ccc(C(C)(O)COc4ccccc4)cc3C2)cnn1C (configuration not stated) the results were Glioma ERSR ind -2%.
Screening Brc1ccc(C=C2C=c3ccccc3=C2)cc1 returned Glioma ERSR ind -4%.
COc1ccc(NC(=O)CN2CCC(C(=O)c3ccc(F)cc3)CC2)c(OC)c1 was read as DRD3 antagonist -73*, D3 ag -17, Nrf2 ARE act 0% and Glioma ERSR ind 2%.
Screening O=C1c2oc3ccccc3c(=O)c2C(c2cccc(O)c2)N1c1nncs1 (configuration not stated) returned D3 ag -17, Nrf2 ARE act 12% and Glioma ERSR ind -3%.
`COc1ccc(-c2nnc(Nc3nc4c(OC)cccc4s3)o2)c(OC)c1` gave DRD3 antagonist -68*, D3 ag -4, Nrf2 ARE act 3% and Glioma ERSR ind 0%.
For c1ccc(OCCCc2nc(-c3ccncc3)no2)cc1 the results were DRD3 antagonist -52*, D3 ag 2, Nrf2 ARE act -1% and Glioma ERSR ind 6%.
Cc1ccc(OCCOCCN2CCCC2)c(Br)c1 was read as DRD3 antagonist inconclusive, D3 ag -19, Nrf2 ARE act 0% and Glioma ERSR ind -5%.
`O=C(Nc1ccccn1)c1ccc(Cl)c([N+](=O)[O-])c1` gave DRD3 antagonist -11, D3 ag -6, Nrf2 ARE act 10µM* and Glioma ERSR ind 3%.
For c1ccc(Cc2nnc3n2CCN(Cc2cnc(-c4ccccc4)s2)CC3)cc1 the results were Glioma ERSR ind -2%.
`COc1ccc(-n2c(CNC(=O)c3cccc(OC)c3OC)nnc2SC)cc1` gave Glioma ERSR ind -6%.
`CC(C)CC1OC(=O)C2=CCCCC21` (configuration not stated) gave Glioma ERSR ind -8%.
`O=C(c1cn(C2CCCN(Cc3cccc(Oc4ccccc4)c3)C2)nn1)N1CCCC1` (configuration not stated) gave Glioma ERSR ind -2%.
Screening CC(=O)N1CCC[C@H]1C(=O)N1CCc2c(cnc(C)c2CNC(=O)/C=C/c2cccs2)C1 returned Glioma ERSR ind -1%.
For Cc1ccccc1OCCCCCCN1CCNCC1 the results were DRD3 antagonist 12, D3 ag -5, Nrf2 ARE act 2% and Glioma ERSR ind 1%.
`CCN1CCN(c2nc3ccccc3n3cnnc23)CC1` gave DRD3 antagonist -70*, D3 ag -22, Nrf2 ARE act -1% and Glioma ERSR ind -5%.
